Laboratory results as given in PubChem BioAssay AID602323 (The Scripps Research Institute Molecular Screening Center, 2012).
Values without a mark were called inactive. Calls of active or inactive are those of the source. How the calls were made is not given here.

Tested on: 80kDa SH
Assay: serine hydrolase inhibition in mouse brain membranes, late-stage follow-up, selectivity assay for DAGLb inhibitor project, biochemical, gel-based competitive ABPP, fluorescence, set 2 (AID 602323)
Settings: mouse brain membrane, at 1 µM, active compounds read high

SMILES	inhibition
O=C(N1CCCCC1Cc1ccccc1)n1cc(-c2ccc(-c3ccccc3Cl)cc2)nn1 (centres undefined)	0%
O=C(N1CCCCC1Cc1ccccc1)n1cc(-c2ccc(-c3ccccc3CO)cc2)nn1 (centres undefined)	5%
Cc1ccccc1-c1ccc(-c2cn(C(=O)N3CCCCC3Cc3ccccc3)nn2)cc1 (centres undefined)	0%
O=C(N(CCc1ccccc1)Cc1ccco1)n1cc(-c2ccc(OC(F)(F)F)cc2)nn1	80% (active)
COc1ccccc1-c1ccc(-c2cn(C(=O)N3CCCCC3Cc3ccccc3)nn2)cc1 (centres undefined)	0%
O=C(N1CCCCC1Cc1ccccc1)n1cc(-c2ccc(-c3cccc(CO)c3)cc2)nn1 (centres undefined)	10%
O=C(N1CCCCC1Cc1ccccc1)n1cc(-c2ccc(Br)cc2)nn1 (centres undefined)	50% (active)
O=C(N1CCCCC1Cc1ccccc1)n1cc(-c2ccc(-c3ccc4c(c3)OCO4)cc2)nn1 (centres undefined)	0%
O=C(N1CCCCC1Cc1ccccc1)n1cc(-c2ccccc2-c2ccccc2)nn1 (centres undefined)	80% (active)
O=C(N1CCCCC1Cc1ccccc1)n1cc(-c2ccc(-c3cccc(C(F)(F)F)c3)cc2)nn1 (centres undefined)	0%
O=C(N1CCCCC1Cc1ccccc1)n1cc(-c2ccc(-c3ccc(C(F)(F)F)cc3)cc2)nn1 (centres undefined)	0%
O=C(c1ccc(-c2cn(C(=O)N3CCCCC3Cc3ccccc3)nn2)cc1)N1CCCCC1 (centres undefined)	20%
O=C(N1CCCCC1Cc1ccccc1)n1cc(-c2ccc(-c3ccc(OC(F)(F)F)cc3)cc2)nn1 (centres undefined)	0%
CC(C)(C)OC(=O)NCCCCCN(CCc1ccccc1)C(=O)n1cc(-c2ccc(OC(F)(F)F)cc2)nn1	80% (active)
O=C(N1CCCCC1Cc1ccccc1)n1cc(-c2ccc(-c3ccccc3C(F)(F)F)cc2)nn1 (centres undefined)	0%
O=C(N1CCCCC1Cc1ccccc1)n1cc(-c2cc(F)cc(F)c2)nn1 (centres undefined)	80% (active)
O=C(N1CCCCC1Cc1ccccc1)n1ncc(-c2ccc(OC(F)(F)F)cc2)n1 (centres undefined)	50% (active)
O=C(N1CCCCC1Cc1ccccc1)n1cc(-c2cccc(-c3ccccc3)c2)nn1 (centres undefined)	0%
O=C(c1ccc(-c2ccc(-c3cn(C(=O)N4CCCCC4Cc4ccccc4)nn3)cc2)cc1)N1CCCCC1 (centres undefined)	40%
CC(C)CN(CCc1ccccc1)C(=O)n1cc(-c2ccc(OC(F)(F)F)cc2)nn1	80% (active)
O=C(N1CCCCC1Cc1ccccc1)n1cc(-c2ccc(OC(F)(F)F)cc2)nn1 (centres undefined)	20%
O=C(N1CCCCC1Cc1ccccc1)n1cc(-c2ccc(-c3ccoc3)cc2)nn1 (centres undefined)	20%
O=C(N1CCCCC1Cc1ccccc1)n1ncc(C(O)(c2ccccc2)c2ccccc2)n1 (centres undefined)	20%
O=C(N1CCCCC1Cc1ccccc1)n1cc(-c2ccc(-c3ccccc3OC(F)(F)F)cc2)nn1 (centres undefined)	10%
